Inhibition data for 35 molecules are collected here from PubChem BioAssay AID493035 (The Scripps Research Institute Molecular Screening Center, 2011).

Among all 2,000 compounds or so, about 45 (2%) were called active. This is one part of a sample in which actives are shown more often than they occur. A number with no mark means an inactive call.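 How the source made its calls: active means inhibition above the mean of all tested compounds plus 3 SD (cut at about 49% in these data); inactive means the rest.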

Perilipin-5 (Homo sapiens) + 1-acylglycerol-3-phosphate O-acyltransferase ABHD5 (Homo sapiens), sequence (Q00G26 whole entry, looked up): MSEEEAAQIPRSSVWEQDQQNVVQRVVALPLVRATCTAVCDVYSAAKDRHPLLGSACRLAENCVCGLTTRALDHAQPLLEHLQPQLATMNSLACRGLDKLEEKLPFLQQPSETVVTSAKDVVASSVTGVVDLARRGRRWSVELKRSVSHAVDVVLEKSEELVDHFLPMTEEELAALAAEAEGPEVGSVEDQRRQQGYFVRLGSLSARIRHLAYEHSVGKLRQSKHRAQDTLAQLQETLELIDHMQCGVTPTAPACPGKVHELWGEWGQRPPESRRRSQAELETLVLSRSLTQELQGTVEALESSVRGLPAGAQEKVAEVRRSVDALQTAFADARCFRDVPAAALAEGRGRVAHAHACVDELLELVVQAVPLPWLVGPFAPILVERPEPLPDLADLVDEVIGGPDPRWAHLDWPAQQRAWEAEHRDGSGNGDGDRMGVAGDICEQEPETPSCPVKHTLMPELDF
Perilipin-5 (Homo sapiens) + 1-acylglycerol-3-phosphate O-acyltransferase ABHD5 (Homo sapiens), sequence (Q8WTS1 whole entry, looked up): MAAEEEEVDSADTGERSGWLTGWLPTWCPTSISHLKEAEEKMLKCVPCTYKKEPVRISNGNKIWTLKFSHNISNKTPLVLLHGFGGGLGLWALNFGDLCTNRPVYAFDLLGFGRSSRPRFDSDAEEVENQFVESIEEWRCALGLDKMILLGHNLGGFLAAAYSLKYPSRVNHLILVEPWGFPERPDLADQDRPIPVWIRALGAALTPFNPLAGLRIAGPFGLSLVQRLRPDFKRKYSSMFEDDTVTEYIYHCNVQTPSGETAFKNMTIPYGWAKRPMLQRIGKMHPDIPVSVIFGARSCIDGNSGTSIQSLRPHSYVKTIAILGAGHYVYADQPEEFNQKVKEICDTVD

This experiment concerns the target Perilipin-5 (Homo sapiens) + 1-acylglycerol-3-phosphate O-acyltransferase ABHD5 (Homo sapiens) (UniProt Q00G26+Q8WTS1). Kind of experiment: blockers of ABHD5 binding to perilipin-5 – cell lysate, split luciferase complementation, luminescence, NIH validation set, pilot screen (AID 493035).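 Further: 0% = DMSO only wells while the 100% control is not stated.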 The following applies: split G. princeps luciferase complementation, lysates, 4 h, at 7.9 µM, hits give high values.
Consider `O=C1C=Cc2ccccc2C1=O`, for which the inhibition was 59.1% (active).
The result for `CC[C@@H](CO)NC(=O)[C@@H]1C=C2c3cccc4c3c(cn4C)C[C@H]2N(C)C1` reads 1.19%.
As to `Cc1ccc(-n2c(C)cc(/C=C3/C(=O)NC(=O)N(C)C3=O)c2C)cc1`, the inhibition was 33.2%.
The result for `C[C@]12CC[C@@H](O)C[C@@H]1CC[C@@H]1[C@@H]2CC[C@]2(C)C(=O)CC[C@@H]12` reads -8.46%; that for `C[C@H]1CCCC(=O)CCCCCc2cc(O)cc(O)c2C(=O)O1`, 6.49%.
The result for `NCC1(c2ccc3c(c2)OCCO3)CCCC1` reads -7.35%; that for `CCOc1ccc(N2C(=O)NC(=O)/C(=C\c3cc(OC)c(OC)cc3[N+](=O)[O-])C2=O)cc1`, 66.2% (active); that for `CC12CCC3C(CC=C4CC(O)CCC43C)C1C/C(=C\c1cccc(F)c1)C2=O` (stereo not given), -0.83%.
The result for `CCN(CC)CCOC(=O)C(O)(c1ccccc1)c1ccccc1` reads 0.42%.
Consider `O=c1c2ccccc2[se]n1-c1ccccc1`, for which the inhibition was 95.1% (active).
Regarding `COP(=S)(OC)SCN1C(=O)c2ccccc2C1=O`, the inhibition is 93.3% (active).
Under `C[N+](C)(C)Cc1ccccc1` stands -2.04%.
Under `Cc1ccc(/C=C2/C(=O)NC(=O)N(C)C2=O)cc1` stands 7.85%; under `Clc1ccc(COC(Cn2ccnc2)c2ccc(Cl)cc2Cl)c(Cl)c1` (stereo not given), 4.9%; under `Cc1nc2ccccc2c(=O)n1-c1ccc(C(=O)O)cc1`, 7.89%.
Under `Cc1cc2c(C(C)C)c(O)c(O)c(C=O)c2c(O)c1-c1c(C)cc2c(C(C)C)c(O)c(O)c(C=O)c2c1O` stands 50.7% (active); under `COc1cc(/C=C2\C(=O)NC(=O)N(c3ccccc3)C2=O)c([N+](=O)[O-])cc1OC`, 63.5% (active); under `COc1ccc(-c2nc3ccccc3c(=O)o2)cc1`, -1.16%.
As for `C[N+]1(C)C2CCC1CC(OC(=O)C(CO)c1ccccc1)C2` (stereo not given), the inhibition is -3.97%.
The result for `CCOC(=O)C(C)Oc1cc(C)cc2oc(=O)c3c(c12)CCCC3` (stereo not given) reads 6.91%; that for `CCN1CC2(COC(=O)c3ccccc3N)CCC(OC)C34C5CC6C(OC)CC(O)(C5C6OC)C(O)(C(OC)C23)C14` (stereo not given), 0.04%.
For `CC12CN3CC(C)(CN(C1)C31CCOCC1)C2=O`, the inhibition is -15.3%.
With `O=C1C(=O)c2ccccc2-c2ccccc21`, the inhibition was 69.8% (active).
For the molecule `COc1ccccc1CN1CCCCC1c1cccnc1` (stereo not given), the inhibition is -4.35%.
For `C[C@]12CC[C@@H](O)C[C@@H]1CC[C@@H]1[C@@H]2CC[C@]2(C)[C@@H](O)CC[C@@H]12`, the inhibition was -3.26%.
In the case of `S=C1NCCN1`, the inhibition was -0.74%.
The result for `CC12CN3CC(c4ccccc4)(CN(C1)C31CCCCC1)C2=O` reads -2.32%; that for `COc1ccc2c(c1)CC1(CN2C)C(=O)NC(=O)N(CCc2ccccc2)C1=O` (stereo not given), 3.64%; that for `O=c1c2ccccc2nc(/C=C/c2ccc3c(c2)OCO3)n1-c1ccccc1`, 2.37%.
Under `CC(Cc1ccccc1)NCC(=O)Nc1cc(N(C)C)nc2ccccc12` (stereo not given) stands 2.7%.
Under `COc1ccc(OC)c([C@@H](O)[C@H](C)NC(C)(C)C)c1` stands 2.3%; under `CC[C@]12C=CCN3CCC4(c5cc(Br)c(OC)cc5N(C)C4[C@@](O)(C(=O)OC)[C@@H]1OC(C)=O)C32` (stereo not given in full), -5.38%.
For `C[C@H]1CCC/C=C/C2C[C@H](O)CC2[C@H](O)/C=C/C(=O)O1` (stereo not given in full), the inhibition was -14.2%.
The result for `Cc1ccsc1C(=O)C1CCCN(Cc2cc3ccccc3o2)C1` (stereo not given) reads -2.51%.
Under `CCOC(=O)c1cc2c(cn1)[nH]c1ccccc12` stands -11.3%.

By inhibition is commonly meant the drop in the measured response relative to a control, in per cent.
